A number with no mark means an inactive call. Records with an inconclusive call do not appear. The source made the active and inactive calls. Unless noted, the call rests on the fitted dose curve; in most records, active means well fitted curve in the direction sought with a large enough effect in the repeat runs; inconclusive means weak or mixed curves; inactive means no such curve, though single readings can be large; an effect the other way counts as inactive or inconclusive.

Data on seven compounds can be found in PubChem BioAssay (Tox21).

Test [1] can be described thus: qHTS assay for small molecule agonists of the p53 signaling pathway (AID 651631; calls by dose curve; further: nearly all actives have a fitted effect of over 15% in size). The essentials:
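Readout was fluorescence from the LiveBLAzer FRET substrate, applied for 2 h at room temperature after 16 h compound exposure at 37 °C. Cells were the p53RE-bla HCT-116 line, with beta-lactamase driven by p53 response elements.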
(In general: qHTS replaces the single test concentration by a dilution series.)

Test [2] is described as follows: qHTS assay for small molecules that induce genotoxicity in human embryonic kidney cells expressing luciferase-tagged ATAD5 (AID 651632). Further: nearly all actives have a fitted effect of over 15% in size. Put shortly: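 Test compounds were delivered by pin tool onto HEK293T reporter cells (2,000/well) expressing ATAD5 fused to luciferase. After 16 hr at 37C, 5% CO2, Amplite was added for 30 min at room temperature and luminescence was measured.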

Test [3] in a line: qHTS assay for small molecule agonists of the p53 signaling pathway - cell viability (AID 651633; calls by dose curve; further: series mostly up to about 83 µM; nearly all actives have a fitted effect of over 30% in size). The essentials: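 Viability counter-read: CellTiter-Glo luminescence (30 min, room temperature) in the same p53RE-bla plates. These plates had been exposed to compounds for 16 h at 37 C.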
Test [4] in a line: qHTS assay for small molecules that induce genotoxicity in human embryonic kidney cells expressing luciferase-tagged ATAD5 - cell viability (AID 651634; calls by dose curve; further: nearly all actives have a fitted effect of over 25% in size). Put shortly: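 Quantitative high-throughput format. HEK293T cells expressing ATAD5 fused to luciferase were plated at 2,000 cells/well and treated 15.5 hr with compound versus DMSO. Viability was determined by fluorescent live-cell protease substrate, 30 min at 37C.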

Test [5] in a line: qHTS assay for small molecule disruptors of the mitochondrial membrane potential - cell viability (AID 720634; calls by dose curve;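 further: human HepG2 liver cancer cells; series mostly up to about 83 µM; nearly all actives have a fitted effect of over 20% in size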). The essentials:
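Same-well counter-screen: following the MMP dye addition, CellTiter-Glo was added to 1 hr compound-treated HepG2 cells and luminescence read after 30 min at room temperature.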

Test [6] is described as follows: qHTS assay for small molecule disruptors of the mitochondrial membrane potential (AID 720635). The essentials:
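Mitochondrial membrane potential tracked with Mito-MPS dye, red aggregates (ex 540/em 590 nm) against green monomers (ex 490/em 535 nm). Compound treatment 1 hr at 37C, dye 30 min in HepG2.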

Test [7] can be described thus: qHTS assay to test for compound auto fluorescence at 590 nm (red) in HepG2 cells (AID 720674). The essentials:
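We screened compounds on adherent HepG2 cells, incubating them for an hour at 37 C in 5% CO2 before reading emission at 590 nm under 540 nm excitation; values reflect equivalence to Rose Bengal sodium fluorescence.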

Test [8] is described as follows: qHTS assay to test for compound auto fluorescence at 535 nm (green) in HepG2 cells (AID 720675).
A short description of test [9]: qHTS assay to test for compound auto fluorescence at 460 nm (blue) in HEK293 cells (AID 720678). The essentials: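 Blue read-out at excitation 405 nm and emission 460 nm follows overnight compound exposure of HEK293 cells at 37C in 5% CO2. Activity is given as auto fluorescence equivalency to triamterene.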
Test [10] can be described thus: qHTS assay to test for compound auto fluorescence at 590 nm (red) in HEK293 cells (AID 720679). Put shortly: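 Red channel, Ex/Em 540/590nm; signal expressed as equivalency to Rose Bengal sodium. HEK293, 2,000 cells/well, 10% dialyzed FBS; 23 nL compound pinned after 4-5 hr attachment; overnight 37C/5% CO2 before reading.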
A short description of test [11]: qHTS assay to test for compound auto fluorescence at 460 nm (blue) in HEK293 cell free culture (AID 720681). Put shortly:
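Blue fluorescence (Ex 405/Em 460 nm, triamterene-equivalent) was read immediately after pin transfer of compound or DMSO into medium (DMEM, 10% FBS) without cells.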

The nature of test [12]: qHTS assay to test for compound auto fluorescence at 590 nm (red) in HEK293 cell free culture (AID 720683). Put shortly: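 Red-channel autofluorescence of compounds in culture medium (DMEM, 10% FBS), no cells, measured at 540/590 nm. Rose Bengal sodium is the reference fluorophore for equivalence.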
A short description of test [13]: qHTS assay to test for compound auto fluorescence at 590 nm (red) in HepG2 cell free culture (AID 720684). Put shortly: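 Cell-free; medium MEM + 10% FBS; compound or DMSO added by pintool; read Ex 540/Em 590 nm; Rose Bengal sodium as red reference fluorophore.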
Test [14] in a line: qHTS assay to test for compound auto fluorescence at 460 nm (blue) in HepG2 cell free culture (AID 720685). Put shortly: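 Cell-free plates of MEM plus 10% FBS received 23 nL compound or DMSO vehicle; blue-channel (405/460 nm) intensity scored against triamterene as reference fluorophore.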
Test [15] is described as follows: qHTS assay to test for compound auto fluorescence at 535 nm (green) in HepG2 cell free culture (AID 720686).
The nature of test [16]: qHTS assay to test for compound auto fluorescence at 460 nm (blue) in HepG2 cells (AID 720687). Put shortly: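 Blue-channel autofluorescence (Ex/Em 405/460 nm, triamterene-equivalent) was measured after 1 hr compound exposure at 37 C, 5% CO2. Cells were HepG2, plated overnight at 37 C in MEM plus 10% FBS.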
Test [17] in a line: qHTS assay to identify small molecule antagonists of the glucocorticoid receptor (GR) signaling pathway - cell viability counter screen (AID 720693). Further: nearly all actives have a fitted effect of over 55% in size.
A short description of test [18]: qHTS assay for identifying genotoxic compounds that show differential cytotoxicity against isogenic chicken DT40 cell lines with known DNA damage response pathways - Rad54/Ku70 mutant cell line (AID 743015). Further: nearly all actives have a fitted effect of over 60% in size.
Test [19] in a line: qHTS assay to identify small molecule antagonists of the androgen receptor (AR) signaling pathway - cell viability counter screen (AID 743033; further: nearly all actives have a fitted effect of over 45% in size).
Test [20] in a line: qHTS assay to identify small molecule antagonists of the androgen receptor (AR) signaling pathway using the MDA cell line - cell viability counter screen (AID 743041; further: nearly all actives have a fitted effect of over 45% in size). The essentials:
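Viability read by CellTiter-Fluor fluorescence in the same wells as the antagonist screen, added after 15.5 h of a 16 h, 37C exposure. Human breast carcinoma MDA-kb2 AR-luc cells, compounds co-dosed with agonist R1881.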

Test [21] can be described thus: qHTS assay to identify small molecule antagonists of the thyroid receptor (TR) signaling pathway - cell viability counter screen (AID 743064). Further: nearly all actives have a fitted effect of over 50% in size. The essentials:
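In-well cytotoxicity read by CellTiter-Fluor (30 min, 37 C) following 23.5 h exposure of GH3 cells bearing a TRE-luciferase sensor. Compounds were added alongside 1 nM (final) T3 to drive TR transactivation.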

Test [22] in a line: qHTS assay to identify small molecule antagonists of the thyroid receptor (TR) signaling pathway (AID 743065). Further: series mostly up to about 70 µM; nearly all actives have a fitted effect of over 55% in size. Put shortly: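 Antagonism measured as loss of luciferase signal in GH3 cells stably carrying a TRE-luciferase reporter, co-treated with compound and T3 (1 nM final) for 23.5 h at 37 C. Viability was read in the same well by CellTiter-Fluor.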
In test [23] the test system is thyroid hormone receptor (rat, GH3 cells). The test is described as follows: qHTS assay to identify small molecule agonists of the thyroid receptor (TR) signaling pathway (AID 743066; calls by dose curve).
The target in test [24] is Estrogen receptor (Homo sapiens) (UniProt P03372). The test is described as follows: qHTS assay to identify small molecule antagonists of the estrogen receptor alpha (ER-alpha) signaling pathway (AID 743069; active means well fitted curve in the direction sought with a large enough effect in the signal ratio in the repeat runs, not every such curve was filed as active; the % refers to the signal ratio). The essentials: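 Antagonist mode: compounds in DMSO were co-added with 17beta-estradiol to ER-alpha-bla HEK293 cells (2% charcoal-stripped serum) and left 18 h at 37C. Reporter inhibition was measured as FRET fluorescence after 2 h LiveBLAzer substrate at room temperature.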

For test [25] the target is unchanged. In words: qHTS assay to identify small molecule agonists of the estrogen receptor alpha (ER-alpha) signaling pathway (AID 743075; calls by dose curve;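 further: HEK293 GripTite cells with ER-alpha and UAS-driven beta-lactamase reporter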).
Test [26] has the same target. The test is described as follows: qHTS assay to identify small molecule agonists of the estrogen receptor alpha (ER-alpha) signaling pathway using the BG1 cell line (AID 743079). Further: nearly all actives have a fitted effect of over 20% in size.
Test [27] in a line: qHTS assay to identify small molecule antagonists of the estrogen receptor alpha (ER-alpha) signaling pathway using the BG1 cell line (AID 743080; calls by dose curve;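 further: BG1 cells stimulated with 17beta-estradiol alongside compound; series mostly up to about 70 µM; nearly all actives have a fitted effect of over 25% in size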). The essentials:
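Luminescence from a 4×ERE-luciferase reporter in BG1-Luc-4E2 cells served as read-out. Cells, pre-cultured 5 days in stripped-serum phenol-red-free medium, were exposed to compound with 17beta-estradiol co-stimulation for 21.5 h at 37 C.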

Test [28] can be described thus: qHTS assay to identify small molecule antagonists of the estrogen receptor alpha (ER-alpha) signaling pathway using the BG1 cell line - cell viability counter screen (AID 743081).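 Further: compound given together with 17beta-estradiol as the ER stimulus; series mostly up to about 70 µM; nearly all actives have a fitted effect of over 45% in size.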
A further test has as its target Aromatase (Homo sapiens) (UniProt P11511). The test is described as follows: qHTS assay to identify aromatase inhibitors (AID 743083). Further: series mostly up to about 70 µM; nearly all actives have a fitted effect of over 55% in size.
Test [29] in a line: qHTS assay to identify aromatase inhibitors - cell viability counter screen (AID 743084).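 Further: cells stimulated with testosterone during compound exposure; nearly all actives have a fitted effect of over 55% in size.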
In test [30] the target is Aryl hydrocarbon receptor (Homo sapiens) (UniProt P35869). In words: qHTS assay to identify small molecule that activate the aryl hydrocarbon receptor (AhR) signaling pathway (AID 743085).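 Further: HG2L7.5c1 human HepG2 liver cells with stably integrated DRE-driven firefly reporter; series mostly up to about 70 µM; nearly all actives have a fitted effect of over 15% in size.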 Put shortly: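 Luminescence (ONE-Glo) from a dioxin-responsive-element luciferase reporter in HG2L7.5c1 HepG2 cells after 24 hr compound exposure at 37C; viability measured by CellTiter-Fluor fluorescence beforehand.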

Test [31] addresses Peroxisome proliferator-activated receptor gamma (Homo sapiens) (UniProt P37231). The test is described as follows: qHTS assay to identify small molecule agonists of the peroxisome proliferator-activated receptor gamma (PPARg) signaling pathway (AID 743094; active means well fitted activation curve with a large enough effect in the signal ratio in the repeat runs, not every such curve was filed as active; the % refers to the signal ratio). The essentials:
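Cell-based bla reporter, HEK293H background, PPARg-driven UAS. Pre-incubation 5 h, 37C, 5% CO2. Compound 17 h, 37C. Substrate 1 h RT; fluorescence.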

The nature of test [32]: qHTS assay to identify small molecule antagonists of the estrogen related receptor (ERR) signaling pathway - cell viability counter screen (AID 1224818). Further: series mostly up to about 46 µM. Put shortly: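 Cytotoxicity check run alongside the ERR antagonist screen: cells exposed to test compounds 17.5 h at 37 C, viability taken as CellTiter-Fluor fluorescence intensity.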
A short description of test [33]: qHTS assay to identify small molecule agonists of the estrogen related receptor (ERR) signaling pathway (AID 1224820). The essentials: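 An ERR cell line provided by NTP was seeded at 2,000 cells per well and allowed to settle for 6 h before compounds in DMSO were added. After 18 h at 37 C, luciferase activity was measured by One-Glo luminescence.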
For test [34], the system named is estrogen-related receptor alpha (ERRalpha) with PGC-1alpha coactivator, human. In words: qHTS assay to identify small molecule antagonists of the estrogen related receptor signaling pathway with the pleiotropic PPARgamma coactivator (PGC) (AID 1224821; calls by dose curve; further: nearly all actives have a fitted effect of over 50% in size; further: potency means the concentration at half of the fitted maximal effect). Put shortly: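 A PGC/ERR cell line supplied by NTP is seeded, allowed 6 h at 37 C, and treated with test compounds in DMSO for 18 h. Signal is then measured as luciferase luminescence using One-Glo.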

A short description of test [35]: qHTS assay to identify small molecule antagonists of the estrogen related receptor signaling pathway with the pleiotropic PPARgamma coactivator (PGC) cell viability counter screen (AID 1224822;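 further: series mostly up to about 46 µM; viability read after 17.5 h compound exposure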). The essentials: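 Viable cell signal (CellTiter-Fluor, 30 min, 37 C/5% CO2) was measured in PGC/ERR cells after a 17.5 h compound incubation.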
Test [36] is described as follows: qHTS assay to identify small molecule agonists of the estrogen related receptor signaling pathway with the pleiotropic PPARgamma coactivator (PGC) (AID 1224823). Put shortly:
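Compounds dissolved in DMSO are added by pin tool to PGC/ERR cells that have settled for 6 h, and incubation continues 18 h at 37 C. Reporter output is measured as One-Glo luminescence.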

A short description of test [37]: qHTS assay to identify small molecule phospholipidosis (PLD) inducers (AID 1259344; active means well fitted curve in the direction sought with a large enough effect; an effect the other way counts as inactive or inconclusive). Put shortly:
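Phospholipid accumulation was scored by imaging: fixed, Hoechst-counterstained HepG2 cells stained with LipidTOX Red after 24 h compound exposure at 37 C. Read-outs were pit count and pit intensity per well or per cell, with amiodarone and DMSO controls.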

Estrogen receptor (Homo sapiens), sequence (P03372 whole entry, looked up): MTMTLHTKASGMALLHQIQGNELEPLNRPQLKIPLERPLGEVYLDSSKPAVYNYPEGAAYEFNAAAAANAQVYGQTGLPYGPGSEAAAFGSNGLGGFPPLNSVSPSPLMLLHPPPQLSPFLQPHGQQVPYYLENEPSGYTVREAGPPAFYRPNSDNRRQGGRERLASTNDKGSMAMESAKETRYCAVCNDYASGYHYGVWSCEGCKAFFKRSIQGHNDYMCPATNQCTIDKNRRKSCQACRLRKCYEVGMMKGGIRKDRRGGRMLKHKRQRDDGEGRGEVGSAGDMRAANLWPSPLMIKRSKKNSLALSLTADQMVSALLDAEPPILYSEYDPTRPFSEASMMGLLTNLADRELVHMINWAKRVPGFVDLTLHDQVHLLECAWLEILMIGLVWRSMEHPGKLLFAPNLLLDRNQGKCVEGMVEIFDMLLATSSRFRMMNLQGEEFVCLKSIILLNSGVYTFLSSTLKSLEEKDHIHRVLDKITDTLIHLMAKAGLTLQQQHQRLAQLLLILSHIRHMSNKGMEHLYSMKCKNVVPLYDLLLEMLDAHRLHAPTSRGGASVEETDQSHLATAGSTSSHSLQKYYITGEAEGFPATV
Peroxisome proliferator-activated receptor gamma (Homo sapiens), sequence (P37231 whole entry, looked up): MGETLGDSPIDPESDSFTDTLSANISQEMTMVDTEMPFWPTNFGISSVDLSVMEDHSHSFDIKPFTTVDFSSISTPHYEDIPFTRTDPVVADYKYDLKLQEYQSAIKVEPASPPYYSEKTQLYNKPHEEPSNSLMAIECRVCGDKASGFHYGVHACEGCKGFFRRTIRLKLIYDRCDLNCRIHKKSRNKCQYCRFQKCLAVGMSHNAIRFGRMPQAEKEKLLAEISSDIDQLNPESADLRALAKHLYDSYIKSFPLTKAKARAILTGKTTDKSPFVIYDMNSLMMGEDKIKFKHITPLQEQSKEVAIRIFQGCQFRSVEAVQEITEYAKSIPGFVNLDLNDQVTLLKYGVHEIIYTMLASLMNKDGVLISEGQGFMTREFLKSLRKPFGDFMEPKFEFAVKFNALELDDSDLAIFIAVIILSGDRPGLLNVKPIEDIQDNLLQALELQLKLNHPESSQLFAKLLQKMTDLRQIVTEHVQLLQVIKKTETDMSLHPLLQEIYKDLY
Aromatase (Homo sapiens), sequence (P11511 whole entry, looked up): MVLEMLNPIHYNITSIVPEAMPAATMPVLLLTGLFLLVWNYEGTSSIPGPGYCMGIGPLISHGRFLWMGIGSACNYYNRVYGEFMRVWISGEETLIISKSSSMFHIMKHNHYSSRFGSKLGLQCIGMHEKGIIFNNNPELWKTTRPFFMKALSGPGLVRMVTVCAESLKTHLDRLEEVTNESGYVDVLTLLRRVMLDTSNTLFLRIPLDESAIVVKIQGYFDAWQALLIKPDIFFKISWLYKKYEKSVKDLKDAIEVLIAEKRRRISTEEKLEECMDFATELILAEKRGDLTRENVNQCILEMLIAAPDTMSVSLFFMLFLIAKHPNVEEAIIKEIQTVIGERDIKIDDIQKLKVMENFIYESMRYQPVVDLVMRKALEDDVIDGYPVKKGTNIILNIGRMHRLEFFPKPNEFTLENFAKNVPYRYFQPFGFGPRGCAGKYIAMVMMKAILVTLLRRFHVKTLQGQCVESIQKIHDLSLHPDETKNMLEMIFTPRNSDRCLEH
Aryl hydrocarbon receptor (Homo sapiens), sequence (P35869 whole entry, looked up): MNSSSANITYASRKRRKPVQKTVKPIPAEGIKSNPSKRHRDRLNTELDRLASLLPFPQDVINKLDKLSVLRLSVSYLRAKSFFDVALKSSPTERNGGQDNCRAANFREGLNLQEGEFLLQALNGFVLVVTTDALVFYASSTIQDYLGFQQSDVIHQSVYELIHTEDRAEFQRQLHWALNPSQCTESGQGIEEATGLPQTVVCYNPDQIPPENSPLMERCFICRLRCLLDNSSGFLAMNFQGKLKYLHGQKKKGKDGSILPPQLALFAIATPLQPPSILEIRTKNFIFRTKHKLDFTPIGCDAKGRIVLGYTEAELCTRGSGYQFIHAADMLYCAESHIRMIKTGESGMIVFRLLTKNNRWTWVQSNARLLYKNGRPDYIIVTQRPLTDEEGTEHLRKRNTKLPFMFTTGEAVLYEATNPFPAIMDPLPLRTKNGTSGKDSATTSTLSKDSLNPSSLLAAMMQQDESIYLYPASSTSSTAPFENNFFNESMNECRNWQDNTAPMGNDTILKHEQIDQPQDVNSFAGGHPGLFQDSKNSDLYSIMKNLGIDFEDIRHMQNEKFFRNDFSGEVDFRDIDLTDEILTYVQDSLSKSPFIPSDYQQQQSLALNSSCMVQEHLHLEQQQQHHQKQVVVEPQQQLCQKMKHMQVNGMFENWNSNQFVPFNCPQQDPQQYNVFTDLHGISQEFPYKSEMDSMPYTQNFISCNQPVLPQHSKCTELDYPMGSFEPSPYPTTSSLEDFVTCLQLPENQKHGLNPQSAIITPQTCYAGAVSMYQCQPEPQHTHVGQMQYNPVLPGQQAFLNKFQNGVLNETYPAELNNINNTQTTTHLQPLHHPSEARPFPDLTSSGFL

For the compound `O=P(O)(O)C(Cl)(Cl)P(=O)(O)O`, the Potency entry in [1], in [2], in test [3], in test [4], in [5] and in test [6] was “inactive” throughout. Also, the Potency entry in [8], in test [9], in test [11], in test [14], in [15] and in [16] was “inactive” in each case. The Potency entry in test [17], in [18], in [19], in [20], in test [21] and in test [22] was “inactive” each time. Further, the Potency result in test [23], in test [24], in test [25], in test [26], in [27] and in [28] was “inactive” throughout. Besides, the Potency result (with Aromatase (Homo sapiens); in test [29]; in test [30]; in test [31]; in [32]; in [33]) was “inactive” each time. The Potency entry in [34], in test [35], in [36] and in [37] was “inactive” in each case. In addition, the call in [7], in [10], in test [12] and in test [13] was inactive.

For `NC(=O)COc1c(F)cc(SCCNS(=O)(=O)c2ccccc2)cc1F`, the Potency entry in test [32], in test [33], in test [34], in [35] and in test [36] was “inactive” each time.

With `CNCCc1ccc(O)c(O)c1`, the Potency entry in test [32], in test [33], in test [34], in [35] and in test [36] was “inactive” each time.

On to `CN1CCC(c2c[nH]c3ccc(O)cc23)CC1`, for which the Potency entry in test [32], in test [33], in test [34], in [35] and in [36] was “inactive” each time.

For `NC(CCCCCP(=O)(O)O)C(=O)O` (configuration not stated), the Potency entry in test [32], in test [33], in test [34], in [35] and in test [36] was “inactive” throughout.

On to `Clc1cc(I)cc(Cl)c1NC1=NCCN1`, for which the Potency entry in test [32], in test [33], in test [34], in test [35] and in [36] was “inactive” each time.

For the compound `C[C@@H]1O[C@@H](O[C@H]2C[C@@H](O)[C@]3(CO)[C@@H]4C(CC[C@]3(O)C2)[C@@]2(O)CC[C@H]([C@@H]3COC(=O)C3)[C@@]2(C)C[C@H]4O)[C@H](O)[C@H](O)[C@H]1O` (some centres not stated), the Potency result in [32], in [33] and in test [36] was “inactive” each time. Besides, the Potency in test [34] was 3.48 µM (active).
